Here are results for 28 compounds from PubChem BioAssay (NCATS).

The subject of assay [1] is Nanoluciferase (engineered Oplophorus gracilirostris luciferase). As to the kind of experiment: Primary Nanoluciferase (NLuc) qHTS assay for identification of artifact compounds. (AID 1845222). Note: series mostly up to about 54 µM. In short, it runs like this:
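Luminescence read-out of secreted NLuc in S16 cell conditioned medium (1:55); compounds tested with 15 min RT preincubation, then Nano-Glo substrate 1:100, 5 min. % inhibition vs no-enzyme and DMSO controls, 4-parameter Hill fit.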

Assay [2] in a line: Primary redox qHTS assay for identification of artifact compounds. (AID 1845223). Note: potency is the fitted concentration of half-maximal effect. In short, it runs like this:
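Redox-cycling detection via DTT (250 uM final) oxidation coupled to Amplex Red (25 uM)/HRP (250 mU/mL) in HBSS. 15 min preincubation plus 30 min after DTT, room temperature. Ex/Em 525/598 nm; 4-parameter Hill fit against DMSO and 10 uM DA3003.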
A general note: Quantitative high-throughput screening tests each substance at several concentrations.

Structures are written as SMILES. Unmarked numbers belong to inactive results. Inconclusive results are not listed. Entries that show only a call come without a potency. The source made the active and inactive calls. Calls come from the whole dose curve; as a rule, active = well fitted curve in the direction sought with a large enough effect; inconclusive = small, poorly fitted or top-dose-only effect, or another doubt; inactive = no such curve, though single readings can be large; an effect the other way counts as inactive or inconclusive.

Turning to `COC(=O)C1(O)C(OC(C)=O)CCC2C3(CC(c4ccoc4)OC3=O)C(C)=CCC21C(=O)OC` (stereo unspecified), the Potency result in assay [1] and in assay [2] was “inactive” throughout.
As to `CCN=C1N[C@@H]2[C@@H](O)[C@H](O)[C@@H](CO)O[C@@H]2S1`, the Potency result in assay [1] and in assay [2] was “inactive” throughout.
`COc1cc(C)c(C(=O)O[C@@H]2[C@H](O)[C@@H](CO)O[C@H]2n2ccc(=O)[nH]c2=O)c(OC)c1`: the Potency result in assay [1] and in assay [2] was “inactive” in each case.
As for `C[C@@H]1O[C@@H](O[C@H]2[C@H](Oc3cc(O)c(C(=O)CCc4ccc(O)cc4)c(O)c3)O[C@H](CO)[C@@H](O)[C@@H]2O)[C@H](O)[C@H](O)[C@H]1O`, in assay [1], the Potency entry was “inactive”. The Potency in assay [2] was 10.6 µM (active).
The matching figures for `CC(O)CCc1ccc(O[C@@H]2O[C@H](CO)[C@@H](O)[C@H](O)[C@H]2O)cc1` (stereo partly specified): “inactive” and “inactive”.
The matching figures for `O=C(O)c1cc(O[C@@H]2O[C@H](CO)[C@@H](O)[C@H](O)[C@H]2O)ccc1O`: “inactive” and “inactive”.
The matching figures for `CC1C2=CC(=O)OC2(O)CC2C1C(O)CC1C(C)(CO)CCCC21C` (stereo unspecified): “inactive” and “inactive”.
Turning to `CC(=O)O[C@@H]1C(=O)C(C)=C(CCC(C)CC(=O)O)[C@@]2(C)CCCC(C)(C)C12` (stereo partly specified), the Potency entry in assay [1] and in assay [2] was “inactive” each time.
Regarding `C/C=C(\C)C(=O)OC[C@H]1O[C@H](O[C@H]2O[C@H](CO)[C@@H](O)[C@H](O)[C@H]2O[C@@H]2O[C@H](CO)[C@@H](O)[C@H](O)[C@H]2O)[C@H](O[C@@H]2O[C@H](CO)[C@@H](O)[C@H](O)[C@H]2O)[C@@H](O)[C@@H]1O`, the Potency entry in assay [1] and in assay [2] was “inactive” in each case.
`C[C@@]1(C(=O)O)CCC[C@@]2(C)C3=CC[C@H]4C[C@@]3(CC[C@H]12)CC4(O)CO` (stereo partly specified): the Potency result in assay [1] and in assay [2] was “inactive” in each case.
`CC1(C)C2CCC1(C)C(OC(=O)C(O)(CC(=O)O)CC(=O)O)C2` (stereo unspecified): the Potency result in assay [1] and in assay [2] was “inactive” each time.
`CC(=O)NCC1CN(c2ccc(-c3ccc(CNCc4cn[nH]n4)cc3)c(F)c2)C(=O)O1` (stereo unspecified): the Potency result in assay [1] and in assay [2] was “inactive” throughout.
For the compound `O=C(O)c1cc(C(F)(F)F)ccc1N1CC[C@H](OCc2ccccn2)C1`, the Potency entry in assay [1] and in assay [2] was “inactive” each time.
For `COc1cc(C(C)=O)ccc1O[C@@H]1O[C@H](CO[C@@H]2OC[C@@H](O)[C@H](O)[C@H]2O)[C@@H](O)[C@H](O)[C@H]1O`, the Potency entry in assay [1] and in assay [2] was “inactive” throughout.
For the compound `CC1CC(=O)[C@]2(O)C(C(=O)OCCc3ccc(O)c(O)c3)=CO[C@@H](O[C@@H]3O[C@H](CO)[C@@H](O)[C@H](O)[C@H]3O)[C@H]12` (stereo partly specified), the Potency result in assay [1] and in assay [2] was “inactive” in each case.
In the case of `CCCNCCOc1ccc(NC(=O)c2c[nH]c3c2C(=O)CCC3)cc1F`, the Potency entry in assay [1] and in assay [2] was “inactive” throughout.
Take `c1cc(-c2cc(C3CCNCC3)[nH]n2)ccn1`: the Potency entry in assay [1] and in assay [2] was “inactive” throughout.
In the case of `C[C@H]1CC[C@@]2(OC1)O[C@H]1CC3C4CC[C@H]5C[C@@H](O[C@@H]6O[C@H](CO)[C@H](O[C@@H]7O[C@H](CO)[C@@H](O)[C@H](O[C@@H]8OC[C@@H](O)[C@H](O)[C@H]8O)[C@H]7O[C@@H]7O[C@H](CO)[C@@H](O)[C@H](O)[C@H]7O)[C@H](O)[C@H]6O)[C@H](O)C[C@]5(C)C4=CC(=O)[C@]3(C)[C@H]1[C@@H]2C` (stereo partly specified), the activity, negative = inhibition in assay [1] was 0% [at 11.6 µM]. The redox activity (% of DA3003) in assay [2] was 3.4% [at 11.5 µM].
Turning to `O=C(O)CCc1cc2ccoc2cc1O[C@@H]1O[C@H](CO)[C@@H](O)[C@H](O)[C@H]1O`, the Potency entry in assay [1] and in assay [2] was “inactive” each time.
On to `CC(C)C1NC(=O)C2CCCN2C1=O` (stereo unspecified), for which the Potency result in assay [1] and in assay [2] was “inactive” throughout.
In the case of `C=C1C(OC(C)=O)[C@@]23CCC4[C@](C)(C(=O)O)CCC[C@@]4(C)[C@]2(O)CC[C@H]1C3` (stereo partly specified), the Potency result in assay [1] and in assay [2] was “inactive” in each case.
In the case of `CC/C=C/C(O)C(O)C1=C(C)C(=O)C2(O1)C(=O)NC(OC)(C(=O)c1ccccc1)C2O` (stereo unspecified), the Potency entry in assay [1] and in assay [2] was “inactive” throughout.
In the case of `C=C1C(=O)O[C@@H]2CC(C)=C([C@@H](C)CCCOC(C)=O)[C@@H](O)[C@H]12`, the Potency result in assay [1] and in assay [2] was “inactive” each time.
As for `O=C(/C=C/c1ccc(O)cc1)O[C@H]1[C@H](OC2CCCCC2O)O[C@H](CO)[C@@H](O)[C@@H]1O` (stereo partly specified), the Potency result in assay [1] and in assay [2] was “inactive” in each case.
In the case of `CC1=C(CO)CC(C(C)C2CCC3C4CC=C5CC(OC6OC(COC7OC(CO)C(O)C(O)C7O)C(O)C(O)C6O)CC(O)C5(C)C4CCC23C)OC1=O` (stereo unspecified), the Potency entry in assay [1] and in assay [2] was “inactive” in each case.
Turning to `CN1C(=O)N(c2cc(Cl)cc(Cl)c2)C(=O)[C@@]1(C)Cc1ccc(Br)cc1`, the Potency result in assay [1] and in assay [2] was “inactive” throughout.
`COc1cc(C(O)C2COC(c3ccc(OC4OC(CO)C(O)C(O)C4O)c(OC)c3)C2CO)ccc1O` (stereo unspecified): the Potency entry in assay [1] and in assay [2] was “inactive” throughout.
With `C=CCC1=C[C@]2(OC)[C@H](C)[C@@H](c3ccc(OC)c(OC)c3)O[C@]2(OC)CC1=O`, the Potency result in assay [1] and in assay [2] was “inactive” throughout.
